Data from PubChem BioAssay (Tox21).
Several values for one entry are separate records, joined by “and”; a condition that tells them apart may be missing. Equal values may be shown once. Results filed as inconclusive are left out. Some compounds were tested as several samples or in several runs, with calls that do not always agree. Activity calls are given as the source filed them. The call rests on the fitted dose curve; in most records, active means well fitted curve in the direction sought with a large enough effect in the repeat runs; inconclusive means weak or mixed curves; inactive means no such curve, though single readings can be large; an effect the other way counts as inactive or inconclusive.

Tests used:
[1] = Caspase-3/7 induction in CHO-K1 cells by small molecules, qHTS assay (AID 1346980); further: on the % scale 0 is the no-effect control and ±100 the full control effect; nearly all actives have a fitted effect of over 15% in size
In short: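 Wild-type cells were seeded at 1,500 per well and settled 5 hr at 37 C, 5% CO2, then exposed to DMSO-dissolved compounds for 17 hr. Caspase-Glo 3/7 reagent was added, and luminescence was read after 30min at room temperature.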

[2] = Caspase-3/7 induction in HepG2 cells by small molecules, qHTS cell viability counter screen (AID 1346981); further: nearly all actives have a fitted effect of over 30% in size; further: potency means the concentration at half of the fitted maximal effect
In short: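 Wild-type HepG2 cells (2,000/well) were allowed to settle for 5 hr at 37 C, 5% CO2, then dosed with compounds in DMSO by pin transfer. After 16 hr at 37 C, CellTiter-Fluor was added and fluorescence read 1 hr later.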

[3] = molecular target: Nuclear receptor subfamily 1 group I member 2 (Homo sapiens) (UniProt O75469); test: Human pregnane X receptor (PXR) small molecule agonists, qHTS assay (AID 1346982); further: nearly all actives have a fitted effect of over 35% in size; further: potency means the concentration at half of the fitted maximal effect; on activation: on the % scale 0 is the no-effect control and ±100 the full control effect
In short: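 PXR-Luc HepG2 cells (CYP3A4 promoter-driven luciferase) were seeded in medium with 5% charcoal-stripped FBS, left 5 hr at 37 C, then exposed to compounds in DMSO for 24 hr. Luminescence was read after ONE-Glo addition.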

[4] = molecular target: Nuclear receptor subfamily 1 group I member 2 (Rattus norvegicus) (UniProt Q9R1A7); test: Rat pregnane X receptor (rPXR) activation by small molecules, qHTS assay (AID 1346983); details: rPXR luciferase reporter cells, One-Glo luminescence, 24 h; max activation: stronger effect = higher value; further: nearly all actives have a fitted effect of over 20% in size; further: potency means the concentration at half of the fitted maximal effect; on max activation: on the % scale 0 is the no-effect control and ±100 the full control effect
In short: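 Cell-based rPXR luciferase reporter assay, 2,000 cells per well, rested 5hr at 37 C before compound addition in DMSO, then 24 hr at 37 C. One-Glo reagent was added and luminescence read after 30 min at room temperature.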

[5] = molecular target: Nuclear receptor subfamily 1 group I member 2 (Homo sapiens) (UniProt O75469); test: CYP3A4 induction through human pregnane X receptor (PXR) by small molecules, qHTS assay (AID 1346984); further: on the % scale 0 is the no-effect control and ±100 the full control effect; nearly all actives have a fitted effect of over 40% in size
In short: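 DPX-2 cells (HepG2 co-transfected with PXR and CYP3A4 promoter-luciferase) treated with compounds 24 h at 37C; luciferin-IPA CYP3A4 substrate 3uM final added for 3 h, then One-Glo; luminescence read. qHTS format.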

[6] = molecular target: Nuclear receptor subfamily 1 group I member 2 (Homo sapiens) (UniProt O75469); test: Human pregnane X receptor (PXR) activation by small molecules, qHTS assay (AID 1346985); further: on the % scale 0 is the no-effect control and ±100 the full control effect; nearly all actives have a fitted effect of over 40% in size
In short: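 DPX-2 cells (HepG2 co-transfected with a PXR response element and a CYP3A4-promoter luciferase construct) were seeded at 2,000 per well, rested 5 hr at 37C, then exposed to DMSO-dissolved compounds for 24 hr. Activation was read as luciferase luminescence.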

[7] = molecular target: Cytochrome P450 2C9 (Homo sapiens) (UniProt P11712); test: Cytochrome P450 Family 2 Subfamily C Member 9 (CYP2C9) small molecule antagonists: luciferase reporter qHTS assay (AID 1671198); further: nearly all actives have a fitted effect of over 50% in size; further: potency means the concentration at half of the fitted maximal effect
In short: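 CYP2C9 activity was measured with a P450-Glo proluciferin substrate. Enzyme–substrate mix was held with compound for 10 min at room temperature, then NADPH regeneration solution was added for 1 h at 37C. Luciferin product was read as luminescence.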

[8] = molecular target: Cytochrome P450 1A2 (Homo sapiens) (UniProt P05177); test: Cytochrome P450 Family 1 Subfamily A Member 2 (CYP1A2) small molecule antagonists: luciferase reporter qHTS assay (AID 1671199); further: nearly all actives have a fitted effect of over 50% in size; further: potency means the concentration at half of the fitted maximal effect
In short: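 Human CYP1A2 activity measured with a P450-Glo proluciferin substrate; compounds in DMSO preincubated 10 min at room temperature with enzyme-substrate mix, then NADPH regeneration system added for 1 h. Luciferin detection reagent, 20 min, luminescence read.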

[9] = molecular target: Voltage-gated inwardly rectifying potassium channel KCNH2 (Homo sapiens) (UniProt Q12809); test: Human Ether-a-go-go-Related Gene (hERG) channel small molecule antagonists: fluorescence cell-based qHTS assay (AID 1671200); further: nearly all actives have a fitted effect of over 50% in size; further: potency means the concentration at half of the fitted maximal effect
In short: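 In this thallium-flux screen, overnight-cultured U2OS cells bearing the channel are dye-loaded in darkness for an hour, rested 10 min at room temperature, and then monitored kinetically at 480/540 nm for two minutes post-stimulus.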

[10] = molecular target: Cytochrome P450 3A4 (Homo sapiens) (UniProt P08684); test: Cytochrome P450 Family 3 Subfamily A Member 4 (CYP3A4) small molecule antagonists: luciferase reporter qHTS assay (AID 1671201); further: nearly all actives have a fitted effect of over 50% in size; further: potency means the concentration at half of the fitted maximal effect
In short: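 CYP3A4 activity was followed with a P450-Glo proluciferin substrate. Test compounds in DMSO were preincubated 10 min; NADPH regeneration then ran 1 h, and light output was read 20 min after detection reagent.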

[11] = Caspase-3/7 induction in CHO-K1 cells by small molecules, qHTS cell viability counter screen (AID 1346979); further: potency means the concentration at half of the fitted maximal effect; nearly all actives have a fitted effect of over 35% in size
In short: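 Following a 5hr settling period, CHO-K1 cells at 1,500 per well received DMSO-dissolved compounds. Cell viability was quantified 16hr later by CellTiter-Fluor fluorescence, measured after 1hr with reagent at 37C.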

[12] = molecular target: Cytochrome P450 2D6 (Homo sapiens) (UniProt P10635); test: Cytochrome P450 Family 2 Subfamily D Member 6 (CYP2D6) small molecule antagonists: luciferase reporter qHTS assay (AID 1671196); further: nearly all actives have a fitted effect of over 50% in size; further: potency means the concentration at half of the fitted maximal effect
In short: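 CYP2D6 enzyme–substrate mix was held with compound for 10 min at room temperature, then NADPH regeneration solution was added and the reaction ran 1 h at room temperature. Luciferin product was detected by luminescence after 20 min with detection reagent.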

[13] = molecular target: Cytochrome P450 2C19 (Homo sapiens) (UniProt P33261); test: Cytochrome P450 Family 2 Subfamily C Member 19 (CYP2C19) small molecule antagonists: luciferase reporter qHTS assay (AID 1671197); further: nearly all actives have a fitted effect of over 65% in size; further: potency means the concentration at half of the fitted maximal effect
In short: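 Inhibition of CYP2C19 was scored from loss of luminescence in a P450-Glo proluciferin substrate assay, NADPH-started and run 1 h at 37C, with ketoconazole as positive control.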

Sequence of Cytochrome P450 2C9 (Homo sapiens) (P11712 whole entry, looked up): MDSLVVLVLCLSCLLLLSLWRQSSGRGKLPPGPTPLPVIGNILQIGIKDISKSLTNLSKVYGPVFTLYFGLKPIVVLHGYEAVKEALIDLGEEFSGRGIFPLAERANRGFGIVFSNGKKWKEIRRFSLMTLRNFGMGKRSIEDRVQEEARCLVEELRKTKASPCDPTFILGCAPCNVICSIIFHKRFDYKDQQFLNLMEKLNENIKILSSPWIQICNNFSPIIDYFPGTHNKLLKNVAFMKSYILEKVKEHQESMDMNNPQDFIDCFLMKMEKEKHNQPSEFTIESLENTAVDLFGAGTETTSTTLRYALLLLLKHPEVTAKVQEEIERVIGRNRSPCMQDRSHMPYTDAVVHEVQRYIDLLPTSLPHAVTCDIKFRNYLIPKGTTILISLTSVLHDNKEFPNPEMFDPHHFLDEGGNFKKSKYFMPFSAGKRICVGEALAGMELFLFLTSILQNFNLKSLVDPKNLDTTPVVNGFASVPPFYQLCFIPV
Sequence of Nuclear receptor subfamily 1 group I member 2 (Rattus norvegicus) (Q9R1A7 whole entry, looked up): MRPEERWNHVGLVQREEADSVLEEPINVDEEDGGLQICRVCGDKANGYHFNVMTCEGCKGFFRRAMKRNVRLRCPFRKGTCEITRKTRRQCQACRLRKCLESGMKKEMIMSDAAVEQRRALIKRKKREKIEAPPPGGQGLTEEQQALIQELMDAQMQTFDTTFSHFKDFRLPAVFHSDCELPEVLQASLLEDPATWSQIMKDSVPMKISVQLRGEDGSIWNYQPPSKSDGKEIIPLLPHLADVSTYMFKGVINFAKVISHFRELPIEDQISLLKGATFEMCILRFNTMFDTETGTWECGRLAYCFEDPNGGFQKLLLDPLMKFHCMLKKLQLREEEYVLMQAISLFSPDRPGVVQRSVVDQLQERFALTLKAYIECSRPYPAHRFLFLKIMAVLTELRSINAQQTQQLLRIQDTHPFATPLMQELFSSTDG
Sequence of Nuclear receptor subfamily 1 group I member 2 (Homo sapiens) (O75469 whole entry, looked up): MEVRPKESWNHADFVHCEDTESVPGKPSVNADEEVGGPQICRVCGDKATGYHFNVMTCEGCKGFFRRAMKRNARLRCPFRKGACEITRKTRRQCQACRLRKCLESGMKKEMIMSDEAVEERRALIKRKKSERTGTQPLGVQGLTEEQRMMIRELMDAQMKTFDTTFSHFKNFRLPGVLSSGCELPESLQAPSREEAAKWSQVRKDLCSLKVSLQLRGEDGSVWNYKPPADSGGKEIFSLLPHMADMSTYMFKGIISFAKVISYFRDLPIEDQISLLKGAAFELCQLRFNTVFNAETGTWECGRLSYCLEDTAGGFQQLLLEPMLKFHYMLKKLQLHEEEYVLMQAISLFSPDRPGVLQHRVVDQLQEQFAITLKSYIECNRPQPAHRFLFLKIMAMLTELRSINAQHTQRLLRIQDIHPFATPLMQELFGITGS
Sequence of Cytochrome P450 1A2 (Homo sapiens) (P05177 whole entry, looked up): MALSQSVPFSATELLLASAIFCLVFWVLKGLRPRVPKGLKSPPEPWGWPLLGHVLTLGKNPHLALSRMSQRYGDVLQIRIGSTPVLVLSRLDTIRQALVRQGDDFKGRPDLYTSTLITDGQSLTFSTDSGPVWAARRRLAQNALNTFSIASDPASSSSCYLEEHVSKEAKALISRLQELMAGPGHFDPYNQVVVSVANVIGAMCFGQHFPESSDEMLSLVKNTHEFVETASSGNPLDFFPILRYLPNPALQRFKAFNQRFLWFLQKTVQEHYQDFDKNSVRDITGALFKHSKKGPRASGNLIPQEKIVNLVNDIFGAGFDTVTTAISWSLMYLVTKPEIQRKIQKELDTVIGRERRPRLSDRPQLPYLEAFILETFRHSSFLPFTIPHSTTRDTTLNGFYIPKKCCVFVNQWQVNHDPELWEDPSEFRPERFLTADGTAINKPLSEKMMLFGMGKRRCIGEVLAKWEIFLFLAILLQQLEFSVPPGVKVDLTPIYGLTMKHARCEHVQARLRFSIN
Sequence of Cytochrome P450 3A4 (Homo sapiens) (P08684 whole entry, looked up): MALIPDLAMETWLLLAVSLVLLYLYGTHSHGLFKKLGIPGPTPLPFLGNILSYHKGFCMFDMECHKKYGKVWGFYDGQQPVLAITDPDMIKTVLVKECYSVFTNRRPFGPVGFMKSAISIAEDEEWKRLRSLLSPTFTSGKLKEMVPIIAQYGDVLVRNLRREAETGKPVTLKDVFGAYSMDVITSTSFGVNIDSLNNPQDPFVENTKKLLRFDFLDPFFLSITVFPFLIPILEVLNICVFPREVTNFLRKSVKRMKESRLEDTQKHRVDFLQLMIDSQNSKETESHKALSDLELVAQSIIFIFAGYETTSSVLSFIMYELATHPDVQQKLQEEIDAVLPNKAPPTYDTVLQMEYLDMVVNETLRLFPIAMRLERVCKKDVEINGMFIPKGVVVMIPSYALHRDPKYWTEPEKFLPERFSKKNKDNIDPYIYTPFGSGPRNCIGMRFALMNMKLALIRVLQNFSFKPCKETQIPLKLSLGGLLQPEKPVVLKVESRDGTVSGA
Sequence of Cytochrome P450 2C19 (Homo sapiens) (P33261 whole entry, looked up): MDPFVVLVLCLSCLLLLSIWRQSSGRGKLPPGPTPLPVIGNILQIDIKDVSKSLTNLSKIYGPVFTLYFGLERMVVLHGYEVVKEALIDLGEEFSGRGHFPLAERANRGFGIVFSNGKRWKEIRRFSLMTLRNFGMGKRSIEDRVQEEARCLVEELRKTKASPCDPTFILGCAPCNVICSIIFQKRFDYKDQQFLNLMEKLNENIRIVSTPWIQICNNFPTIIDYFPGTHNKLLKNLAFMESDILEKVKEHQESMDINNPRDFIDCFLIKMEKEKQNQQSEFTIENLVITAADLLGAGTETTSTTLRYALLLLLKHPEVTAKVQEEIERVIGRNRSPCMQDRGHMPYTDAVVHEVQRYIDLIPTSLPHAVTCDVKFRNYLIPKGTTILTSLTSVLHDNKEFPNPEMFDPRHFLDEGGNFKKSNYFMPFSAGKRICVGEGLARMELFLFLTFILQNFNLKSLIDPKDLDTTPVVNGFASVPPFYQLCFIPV
Sequence of Cytochrome P450 2D6 (Homo sapiens) (P10635 whole entry, looked up): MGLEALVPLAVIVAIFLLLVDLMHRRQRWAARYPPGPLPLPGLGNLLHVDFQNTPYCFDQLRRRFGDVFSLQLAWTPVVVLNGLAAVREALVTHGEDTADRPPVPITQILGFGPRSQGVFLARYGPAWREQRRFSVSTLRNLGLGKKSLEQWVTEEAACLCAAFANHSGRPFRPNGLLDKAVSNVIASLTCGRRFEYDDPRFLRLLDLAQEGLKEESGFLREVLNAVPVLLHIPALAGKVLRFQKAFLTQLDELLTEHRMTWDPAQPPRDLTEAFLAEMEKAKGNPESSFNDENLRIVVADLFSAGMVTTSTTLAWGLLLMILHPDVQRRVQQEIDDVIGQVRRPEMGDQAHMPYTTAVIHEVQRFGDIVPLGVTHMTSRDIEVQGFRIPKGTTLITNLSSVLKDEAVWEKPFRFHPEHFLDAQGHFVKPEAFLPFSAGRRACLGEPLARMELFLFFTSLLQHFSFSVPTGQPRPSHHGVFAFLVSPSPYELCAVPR
Sequence of Voltage-gated inwardly rectifying potassium channel KCNH2 (Homo sapiens) (Q12809 whole entry, looked up): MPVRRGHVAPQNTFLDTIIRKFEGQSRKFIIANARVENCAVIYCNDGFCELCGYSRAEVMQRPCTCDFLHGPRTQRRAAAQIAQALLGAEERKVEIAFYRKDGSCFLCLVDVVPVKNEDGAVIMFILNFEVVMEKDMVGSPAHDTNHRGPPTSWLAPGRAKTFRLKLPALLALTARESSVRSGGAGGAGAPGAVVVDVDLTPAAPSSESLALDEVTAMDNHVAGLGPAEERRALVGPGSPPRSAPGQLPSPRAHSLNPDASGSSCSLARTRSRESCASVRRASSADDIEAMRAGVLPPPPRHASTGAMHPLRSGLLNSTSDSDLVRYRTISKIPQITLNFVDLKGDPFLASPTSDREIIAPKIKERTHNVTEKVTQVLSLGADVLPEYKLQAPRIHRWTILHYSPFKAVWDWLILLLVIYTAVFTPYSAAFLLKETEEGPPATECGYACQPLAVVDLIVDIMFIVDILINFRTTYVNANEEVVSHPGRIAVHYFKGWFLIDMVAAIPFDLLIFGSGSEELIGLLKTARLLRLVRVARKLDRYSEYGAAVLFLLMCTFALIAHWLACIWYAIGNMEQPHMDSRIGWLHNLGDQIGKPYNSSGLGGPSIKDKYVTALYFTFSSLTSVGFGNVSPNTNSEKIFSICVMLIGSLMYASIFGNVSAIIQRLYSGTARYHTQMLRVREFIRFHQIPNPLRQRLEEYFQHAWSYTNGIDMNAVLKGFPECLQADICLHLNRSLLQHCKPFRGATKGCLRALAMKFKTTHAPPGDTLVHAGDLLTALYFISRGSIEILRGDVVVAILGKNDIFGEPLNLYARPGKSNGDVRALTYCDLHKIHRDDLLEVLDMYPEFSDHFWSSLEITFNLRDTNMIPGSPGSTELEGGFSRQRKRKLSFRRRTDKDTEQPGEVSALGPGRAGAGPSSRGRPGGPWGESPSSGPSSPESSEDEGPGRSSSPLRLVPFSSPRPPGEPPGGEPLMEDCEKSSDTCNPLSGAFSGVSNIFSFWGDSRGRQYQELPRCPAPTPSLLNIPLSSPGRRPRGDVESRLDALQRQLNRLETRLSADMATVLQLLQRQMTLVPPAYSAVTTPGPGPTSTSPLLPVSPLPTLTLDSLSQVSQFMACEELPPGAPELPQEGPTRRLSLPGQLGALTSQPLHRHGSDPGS

Row | Compound | Potency [1] | Potency [2] | Potency [3] | max activation [4] | Potency [5] | Potency [6] | Potency [7] | Potency [8] | Potency [9] | Potency [10] | Potency [11] | Potency [12] | Potency [13] | Potency [4]
1 | CCOC(=O)[C@@](C)(N)Cc1ccc(O)c(O)c1 | inactive | inactive | inactive | -0.299% (inactive) | inactive | inactive | inactive | inactive | inactive | inactive |  |  |  | 
2 | Cc1cc2c(C(C)C)c(O)c(O)c(C=O)c2c(O)c1-c1c(C)cc2c(C(C)C)c(O)c(O)c(C=O)c2c1O |  | 26.6 µM (active) | inactive |  |  |  | 34.7 µM (active) | inactive | inactive | inactive | 13.3 µM (active) | inactive |  | 
3 | CC1=C(/C=C/C(C)=C/C=C/C(C)=C/C(=O)Nc2ccc(O)cc2)C(C)(C)CCC1 |  | 55.9 µM (active) and 26.6 µM (active) | 19.8 µM (active) and inactive | -17.3% (inactive) | inactive | inactive | 9.17 µM (active) and 8.71 µM (active) | 72.8 µM (active) and inactive | inactive |  | 44.4 µM (active) and 21.1 µM (active) | 13.8 µM (active) | 41 µM (active) and 27.5 µM (active) | 
4 | CCCCCCCCCCOCC(O)CN (stereo not drawn) |  |  | inactive | -17.7% (inactive) |  |  | 13.8 µM (active) | 2.88 µM (active) | 23.9 µM (active) | inactive | 33.5 µM (active) | 6.92 µM (active) | 6.92 µM (active) | 
5 | CCOC(=O)C1=C(C)NC(C)=C(C(=O)OCC)C1c1ccccc1/C=C/C(=O)OC(C)(C)C |  |  | 1.33 µM (active) |  | inactive |  | 1.1 µM (active) |  |  |  | 33.5 µM (active) |  | 4.9 µM (active) | 3.55 µM (active)
6 | CC(C)c1ccc(O)c(C(C)C)c1 | inactive | inactive | inactive |  |  |  | 35.6 µM (active) | 31.7 µM (active) |  |  |  | inactive | 7.1 µM (active) | 
7 | C=C(c1ccc(C(=O)O)cc1)c1cc2c(cc1C)C(C)(C)CCC2(C)C |  |  | inactive | -18.2% (inactive) | inactive | inactive | 27.5 µM (active) | inactive | inactive | inactive | 61.1 µM (active) | inactive | inactive | 
8 | Clc1ccc(C(Cn2ccnc2)OCc2c(Cl)cccc2Cl)c(Cl)c1 (stereo not drawn) | inactive |  |  |  |  |  |  |  | 7.56 µM (active) |  | 21.1 µM (active) |  |  | 
9 | COCC(=O)O[C@]1(CCN(C)CCCc2nc3ccccc3[nH]2)CCc2cc(F)ccc2[C@@H]1C(C)C |  | 29.8 µM (active) | 1.68 µM (active) | -19.6% (inactive) | inactive | inactive | inactive | inactive |  |  | 29.8 µM (active) |  |  | 
10 | Cc1c(-c2ccc(O)cc2)n(Cc2ccc(OCCN3CCCCCC3)cc2)c2ccc(O)cc12 |  | 29.8 µM (active) | 9.44 µM (active) |  |  |  |  | inactive |  |  | 29.8 µM (active) |  |  | 
11 | CN(C)CCCN1c2ccccc2CCc2ccccc21 | inactive |  |  |  |  |  |  |  |  |  |  |  |  | 
12 | CC1=C(/C=C/C(C)=C/C=C/C(C)=C\C=O)C(C)(C)CCC1 |  |  | 51.6 µM (active) |  |  |  | 59.9 µM (active) |  |  | 30 µM (active) | 57.9 µM (active) |  | 37.8 µM (active) | 
13 | NC1(c2ccc(-c3nc4ccn5c(=O)[nH]nc5c4cc3-c3ccccc3)cc2)CCC1 | inactive |  |  |  |  |  | inactive | inactive |  | inactive | 26.6 µM (active) | inactive | inactive | 
14 | Cc1cccc(C)c1NC(=O)CN1CCN(CCCC(c2ccc(F)cc2)c2ccc(F)cc2)CC1 |  | 21.1 µM (active) | inactive | 3.4% (inactive) | inactive | inactive |  | inactive |  | inactive | 29.8 µM (active) | 2.45 µM (active) | 43.6 µM (active) | 
15 | CCN(CC)CCOc1ccc(C(O)(Cc2ccc(Cl)cc2)c2ccc(C)cc2)cc1 (stereo not drawn) |  |  | 9.44 µM (active) | -4.47% (inactive) |  |  | 38.9 µM (active) | inactive | 1.34 µM (active) |  | 26.6 µM (active) | inactive | 38.9 µM (active) | 
16 | C[C@@H]1CC[C@H]2C(C)(C)[C@H]3C[C@@]12CC[C@@]3(C)O | inactive | inactive | inactive |  |  |  |  |  |  |  |  |  |  | 
17 | CC=O |  | inactive | 4.53 µM (active) |  |  |  | inactive | 37.2 µM (active) | 4.57 µM (active) | inactive | 4.03 µM (active) | 8.34 µM (active) |  | 
18 | CCCCCCCCCCCCN(CCO)CCO |  | 68.3 µM (active) | 15.3 µM (active) |  |  |  | 63 µM (active) | 11.2 µM (active) | 7.73 µM (active) | inactive | 43.1 µM (active) | 11.2 µM (active) | 25.1 µM (active) | 
19 | CC(C)=CC1CC(C)CCO1 (stereo not drawn) | inactive | inactive | inactive |  |  |  | inactive | inactive | inactive | inactive |  | inactive | inactive | 
20 | COc1ccc2sc(C(=O)Nc3nnn[nH]3)c(OC(C)C)c2c1 | inactive |  |  |  |  |  | 22.4 µM (active) | inactive | inactive |  | 38.4 µM (active) | inactive | inactive | 
21 | Cc1oc(-c2ccccc2)nc1CCOc1ccc(C[C@H](Nc2ccccc2C(=O)c2ccccc2)C(=O)O)cc1 |  | 43.3 µM (active) |  |  |  |  | 20 µM (active) | inactive | inactive |  | 30.6 µM (active) | inactive |  | 
22 | O=C1NC2CCCCN2C12CCN(CCCN1c3ccccc3CCc3ccc(Cl)cc31)CC2 (stereo not drawn) |  | 29.8 µM (active) | inactive |  |  |  | inactive | inactive | 0.756 µM (active) | inactive | 26.6 µM (active) | 7.76 µM (active) |  | 
23 | CC(C)(C)CC(C)(C)c1ccccc1O |  | 61.4 µM (active) | 21.8 µM (active) |  |  |  | 17.9 µM (active) | 35.8 µM (active) |  | 63.6 µM (active) | 61.4 µM (active) |  | inactive | 
24 | Cc1ccc(N)cc1O |  | inactive | 34.4 µM (active) |  |  |  | 21.8 µM (active) | 11.1 µM (active) | inactive |  | 52.9 µM (active) | 3.66 µM (active) | 3.56 µM (active) | 
